IL1B secr inh – blocks inflammasome-driven IL-1 beta release. THP-1 LPS/ATP IL-1B secretion, AlphaLISA, 16 h; active compounds read low. activity change, % at 57.5 µM. 360,000 compounds, 4.7% hits. AID 743279; in the data active means activity change below about -50%; inconclusive means mostly about -30% to -49%
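Secreted IL-1B measured by AlphaLISA bead assay after 16 h compound exposure of THP-1 cells; compounds (final up to 57.5 uM) added 1 h before LPS (250 ng/mL) and ATP (1.25 mM) stimulation; lower signal means less secretion.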
ALOX12 inh – inhibitors of human 12S-lipoxygenase ALOX12; P18054; purified 12hLO, xylenol orange hydroperoxide absorbance; Potency, µM (highest dose often 108 µM), hits mostly inhibitors; 580,000 compounds, 1.1% hits; AID 1671190
Target sequence (P18054 whole entry, looked up): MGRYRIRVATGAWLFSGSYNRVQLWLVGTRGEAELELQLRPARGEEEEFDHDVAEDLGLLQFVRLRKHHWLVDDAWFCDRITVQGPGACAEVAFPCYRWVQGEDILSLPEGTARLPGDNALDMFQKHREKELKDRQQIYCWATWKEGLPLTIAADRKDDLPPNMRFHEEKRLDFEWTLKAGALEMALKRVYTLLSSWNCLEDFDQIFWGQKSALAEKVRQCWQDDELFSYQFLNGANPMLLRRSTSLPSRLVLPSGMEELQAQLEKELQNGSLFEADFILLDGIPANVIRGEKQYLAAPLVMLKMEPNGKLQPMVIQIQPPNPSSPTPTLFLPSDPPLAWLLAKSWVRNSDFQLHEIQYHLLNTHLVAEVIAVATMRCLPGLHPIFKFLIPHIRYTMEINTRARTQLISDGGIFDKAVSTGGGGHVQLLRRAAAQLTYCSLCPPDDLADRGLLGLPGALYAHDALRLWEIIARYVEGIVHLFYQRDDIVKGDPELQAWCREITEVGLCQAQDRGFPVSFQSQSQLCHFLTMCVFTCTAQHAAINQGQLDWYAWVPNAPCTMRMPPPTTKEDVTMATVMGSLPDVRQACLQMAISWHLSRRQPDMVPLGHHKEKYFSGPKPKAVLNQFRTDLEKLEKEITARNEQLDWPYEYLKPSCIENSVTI
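Purified human 12hLO at 150 nM in 25 mM Hepes, 0.01% Triton X-100, pH 7.0, preincubated 15 min at room temperature with compound. Reaction started with 40 uM arachidonic acid, 30 min at room temperature. Hydroperoxide measured by Fe-xylenol orange, 573/405 nm absorbance ratio.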
HT1080 IDH1KD tx – kills HT-1080 cells with IDH1 knockdown. Potency, µM (series often up to 46.1 µM), usual class: cytotoxic. HT-1080 IDH1 knockdown viability, ATP luminescence, 48 h. 360,000 compounds, 2% hits
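Using the IDH1-knockdown HT-1080 line run in the same batch and compound series as the NT line, viability after 48 h at 37 °C was determined by CellTiter-Glo luminescence and expressed as % activity.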
TDP1 cell CPT – growth inhibition of DT40 Tdp1-/-;hTDP1 cells with camptothecin (screen for TDP1 inhibitors); chicken DT40 Tdp1-/-;hTDP1 cells + 20 nM CPT, ATP luminescence, 48 h; AID 686979; Potency, µM (doses to about 46.2 µM), most hits filed as inhibitors; 420,000 compounds, 12% hits; further: nearly all actives have a fitted effect of over 55% in size
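Chicken DT40 Tdp1-/- cells stably complemented with human TDP1 were seeded at 400 cells/well in medium containing 20 nM camptothecin, exposed to pin-transferred compounds, and grown at 37 °C for at least 48 hr. Viability was read as ATP luminescence.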
TDP1 cell noCPT – qHTS for Inhibitors of human tyrosyl-DNA phosphodiesterase 1 (TDP1): qHTS in cells in absence of CPT; DT40 Tdp1-/- hTDP1 cells, no CPT, ATP luminescence, 48 h; Potency, µM (top dose mostly 46.2 µM), usual class: inhibitors; 420,000 compounds, 15% hits; further: nearly all actives have a fitted effect of over 55% in size
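Growth of hTDP1-complemented DT40 Tdp1-knockout cells is measured by ATP luminescence after at least 48 hr compound exposure at 37 °C, with DMSO substituting for the 20 nM CPT used in the parallel screen.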
HT1080NT lethal – kills 2HG-producing HT-1080-NT fibrosarcoma cells. 360,000 compounds, 1.6% hits. AID 686970. Potency, µM (series often up to 46.1 µM), hits mostly cytotoxic. HT-1080-NT fibrosarcoma viability, CellTiter-Glo ATP luminescence, 48 h;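 further: NT is the 2HG producing partner of a matched IDH1 knockdown line; nearly all actives have a fitted effect of over 55% in size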
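750 cells/well, RPMI + 5% FBS; 2 h settle, compound pin-transfer, 48 h at 37 degrees C. CellTiter-Glo 10 min RT, luminescence. Normalized to DMSO and media-only wells.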
Hits are given with their value; . = inactive; ? = inconclusive; / = not tested or not shown; [ ] = remark or other dose. The full list was thinned out, with hits kept by preference. Unless noted, the call rests on the fitted dose curve; in most records, active means well fitted curve in the direction sought with a large enough effect; inconclusive means small, poorly fitted or top-dose-only effect, or another doubt; inactive means no such curve, though single readings can be large; an effect the other way counts as inactive or inconclusive.

SMILES	IL1B secr inh	ALOX12 inh	HT1080 IDH1KD tx	TDP1 cell CPT	TDP1 cell noCPT	HT1080NT lethal
O[C@@H](CNC[C@H](O)[C@H]1CCc2cc(F)ccc2O1)[C@@H]1CCc2cc(F)ccc2O1	/	.	/	6.7µM	4.2µM	/
O=C(Nc1cc(N2CCCCC2)ncn1)c1ccccc1	.	?	.	.	?	.
O=C(Nc1cccc([N+](=O)[O-])c1)Nc1cccs1	?	?	.	23µM	?	.
Cc1ccc(CN2CCc3nc(C(C)C)nc(-c4ccc(O)cc4)c3CC2)cc1	/	44.7µM	/	/	/	/
COc1cc(=O)n(-c2ccc(F)cc2)nc1C(=O)Nc1ccccc1SC	/	.	/	/	/	/
CC(Sc1cccc2cccnc12)C(=O)NC(=O)NC1CC1 (configuration not stated)	/	.	/	/	/	/
Cc1nc2nc(NCc3cccs3)[nH]n2c(=O)c1CCC(=O)Nc1ccc2ccccc2c1	/	.	/	/	/	/
CCOC(=O)c1cccc(NC(=O)c2cc3sccc3n2Cc2ccc(Cl)cc2)c1	/	.	/	?	18µM	/
O=C(NCc1ccccc1)NC12CC3CC(CC(C3)C1)C2	.	.	.	14.6µM	20.6µM	.
O=C(Nc1ncc(S(=O)(=O)c2ccc([N+](=O)[O-])cc2)s1)c1cccnc1	?	.	23µM	5.8µM	18µM	?
CC(C)=CC1C(CO)C1(C)C (configuration not stated)	/	/	/	.	.	/
O=C(O)c1cc(Br)ccc1I	/	.	/	/	/	/
O=C(Nc1nc(-c2ccc(Cl)s2)cs1)c1ccncc1	.	.	.	9.2µM	9.2µM	.
Cc1nonc1CN(C)C(=O)C1CCCN(C2CCN(C(=O)C3CC3)CC2)C1 (configuration not stated)	/	.	/	/	/	/
CN(C)CCN(C(=O)c1ccc(S(=O)(=O)N(C)C)cc1)c1nc2cc3c(cc2s1)OCCO3	.	.	.	.	.	.
Cc1cc(C)c(S(=O)(=O)N2CCCC(C(=O)NCc3cccnc3)C2)c(C)c1 (configuration not stated)	.	.	.	16µM	21µM	.
Cc1noc(C)c1CSc1nnnn1-c1ccc(Cl)cc1	.	.	.	?	14.6µM	.
FC(F)(F)c1cc(Cc2nc3ccccc3n2C(CCc2ccccc2)c2nc3ccccc3[nH]2)cc(C(F)(F)F)c1 (configuration not stated)	.	.	?	7.31µM	7.31µM	20.6µM
CCOc1ccc(CCNC(=O)CN2C(=O)COc3ccc(S(=O)(=O)N(CC)CC)cc32)cc1	/	.	/	23µM	?	/
COc1ccc(CNCC(O)(c2ccccc2)c2ccc(Cl)cc2)cc1 (configuration not stated)	.	?	.	?	21µM	?
COc1ccc(NC(=O)CN2C(=O)C(C)(C)c3cc(S(=O)(=O)N4CCCCC4)ccc32)cc1Cl	/	.	/	?	?	/
O=C1/C(=C\c2ccco2)NC(=S)N1c1ccccc1	.	16µM	.	.	29µM	.
O=C(N[C@H](C(=O)N1CCC[C@H]1C(=O)NCc1ccccc1)C1CCCCC1)c1ccc(Cl)cc1Cl	/	.	/	/	/	/
COc1ccccc1CCC(=O)Nc1ccc2c(c1)c(=O)n(C)n2-c1cccs1	.	.	?	3.7µM	3.7µM	?
CCOC(=O)c1c(NC(=O)CSc2ncccn2)sc2c1CC(C)(C)NC2(C)C	-57.5	.	.	.	.	.
SMILES	IL1B secr inh	ALOX12 inh	HT1080 IDH1KD tx	TDP1 cell CPT	TDP1 cell noCPT	HT1080NT lethal
Cc1cccc(NC(=O)c2nc[nH]c2C(=O)NCc2ccccc2)c1	.	.	.	?	?	.
CCc1ccccc1N(CC(=O)N1CCN(c2ccc(F)cc2)CC1)S(C)(=O)=O	.	?	.[9.24 µM]	14.6µM	23.1µM	.
COc1ccc(-c2nc(C(=O)Nc3cccc(C(C)=O)c3)nn2-c2ccccc2Cl)cc1	/	.	/	18µM	16µM	/
O=C(COc1ccc(C(=O)O)cc1)Nc1cccc(C(F)(F)F)c1	.	.	.	.	.	.
CCc1ccc(N=c2c([N+](=O)[O-])nn(-c3ccccc3)n2O)cc1	.	/	?	?	?	.[9.24 µM]
Cc1cc2nc(-c3ccc(SCC(=O)N4CCOCC4)nc3)[nH]c2cc1C	?	.	?	26µM	?	?
C=CCCCCCCCCC(=O)N1CCN(c2cc3c(cc2F)c(=O)c(C(=O)O)cn3CC)CC1	.	.	.	21µM	?	.
O=C(COc1ccc(Cl)cc1Cl)NCCc1csc(-c2cccnc2)n1	/	.	/	/	/	/
O=S(=O)(c1ccccc1)c1nnn2c1nc(NC1CCN(Cc3ccccc3)CC1)c1ccccc12	?	.	.	5.8µM	8.2µM	.
COc1ccccc1N1C(=O)C=C(Sc2nc(C)cc(C)n2)C1=O	.	10µM	.	1.2µM	2.3µM	.
COc1ccc(CCn2c(=S)[nH]c3ccc(N4CCOCC4)cc3c2=O)cc1OC	.	.	.	.	?	.
CCOc1cc(C2C(C#N)=C(N)Oc3cc4c(cc32)OCO4)cc(Br)c1OC (configuration not stated)	/	.	/	/	/	/
N#CC1=C(N)N(c2ccc(Br)cc2)C2=C(C(=O)CCC2)C1c1cccnc1 (configuration not stated)	.	?	?	.	.	12.6µM
Cc1cc(C)cc(NS(=O)(=O)c2ccc3[nH]cc(C(=O)NCCc4ccccc4)c(=O)c3c2)c1	/	?	/	?	16µM	/
CCc1ccc(S(=O)(=O)c2nnn3c2nc(Nc2ccc(NC(C)=O)cc2)c2sccc23)cc1	/	?	/	23.1µM	?	/
Brc1ccc(-c2ccc(-c3nnc(-c4ccco4)o3)o2)cc1	/	14µM	/	/	/	/
CCC/C=C/c1ccc(CN2C(C(C)C)C(=O)N(Cc3cn(CC4CCCCC4)nn3)CCS2(=O)=O)cc1 (configuration not stated)	.	.	?	16µM	12µM	?
Cc1noc(/C=C/c2ccccc2F)c1S(=O)(=O)N1CCC(C(=O)NCC(C)c2ccccc2)CC1 (configuration not stated)	/	.	/	.	.	/
COc1ccc(-c2noc(-c3cc(C4CC4)[nH]n3)n2)cc1OC	/	.	/	/	/	/
OC1CCN(c2c3c(nc4cc(-c5ccc(Cl)cc5)nn24)CCC3)CC1	?	.	.[9.24 µM]	23.1µM	20.6µM	.
CCN(c1cccc(C)c1)S(=O)(=O)c1cc2c3c(c1)CCN3C(=O)CC2	.	/	.	29µM	15µM	.
CC(C)(C)OC(=O)C[C@H]1C/C=C\C[C@H](CC(=O)N[C@H](CO)Cc2ccccc2)C(=O)N[C@H](C(C)(C)C)COC1=O	.	.	.	?	?	.
COc1cccc(-c2cc(C(=O)NCCc3n[nH]c(=O)n3C)[nH]n2)c1	/	.	/	/	/	/
COc1ccc(-c2nnc3ccc(SCC(=O)N4CCCC4)nn23)cc1	.	?	.	?	?	.

Screens (PubChem BioAssay)
